Consider 19 compounds from PubChem BioAssay (NCI).

About 83,000 compounds went through this panel and 20% of them were active in at least one assay; those are over-represented in the sample as a whole.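 The test compound was applied at a single concentration to cells in 96-well plates for 48 hours, and percent growth was recorded.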 Unmarked numbers belong to inactive results. The source made the active and inactive calls. Rule for the calls: active = growth percent below 10; inactive = the rest.

The assay deals with PC-3 prostate. Nature of the assay: NCI-60 one-dose screen, 48 h (100 = growth as untreated, 0 = no growth, -100 = all killed). Particulars: 10 µM unless noted.
In the case of `N#CCCN1C(=O)CCC1C(=O)O` (centres undefined), the growth was 90.9%. In the case of `Cc1c(-c2ccc(C3CCCCC3)cc2)nc2ccc(F)cc2c1C(=O)O`, the growth was 44.9%.

Consider `O=C(OCc1ccccc1)n1nnc2ccccc21`, for which the growth is 104%. With `CCOC(=O)Nc1nccs1`, the growth was 97.7%. With `CCC(/C=C\C(C)=O)CC`, the growth is 91.3%.

Take `OCC(O)COc1ccc(Cl)cc1Cl` (centres undefined): the growth is 97.3%. To `CSc1nsc(N)n1` belongs 93.6%; to `CC(=O)Nc1ncc(S(=O)(=O)c2ccc([N+](=O)[O-])cc2)s1`, 101%.

In the case of `Cc1ccc(N2C(=O)c3cccc4c(N)c(S(=O)(=O)O)cc(c34)C2=O)cc1`, the growth is 90%. With `Oc1cccnc1CN1CCCC1`, the growth was 89.7%. Take `CC(C)c1ccc(C(=O)OCCCl)cc1`: the growth is 106%. With `CCOP(=O)(OCC)/C(=C\N1C(=O)CC(=O)NC1=S)C(=O)OC`, the growth is 97.8%. `Cc1cc2c(C(C)C)c(O)c(O)c(C=Nc3ccccc3[N+](=O)[O-])c2c(O)c1-c1c(C)cc2c(C(C)C)c(O)c(O)c(C=Nc3ccccc3[N+](=O)[O-])c2c1O`: the growth is 65.1%. As for `COc1ccc(/C=N/NC(=O)COCC(=O)N/N=C/c2ccc(OC)cc2)cc1`, the growth is 88.8%. Consider `CCOC(=O)CSCCC#N`, for which the growth is 97.8%. As for `CCCCCCCCNC(=O)C(C)C`, the growth is 94.9%. The value for `C1=NCCc2ccccc21` was 87.7%.

With `O=[N+]([O-])c1ccc(-c2nc(N(CCO)CCO)c3ccccc3n2)o1`, the growth was -0.975% (active). Take `Cc1cc(CO)c(O)c(CO)c1`: the growth was 101%.
